# Measurements taken from PubChem BioAssay AID485294 (National Center for Advancing Translational Sciences (NCATS), 2010).
# The campaign covered roughly 370,000 compounds. About 150 (0.041%) were called active. Another 14% or so got no clear call; they are omitted. The full list was thinned out, with actives kept by preference. A number with no mark means an inactive call. The call rests on the fitted dose curve; in most records, active means well fitted inhibition curve with a large enough effect; inconclusive means small, poorly fitted or top-dose-only effect; inactive means flat fitted curve, though single readings scatter.
# Target: Beta-lactamase (Escherichia coli (strain K12)) (UniProt P00811)
# Assay: qHTS Inhibitors of AmpC Beta-Lactamase (assay with detergent); further: nearly all actives have a fitted effect of over 25% in size;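 on activity change, negative = inhibition: 0% = no-compound wells and -100% = no-enzyme wells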
# Settings: AmpC hydrolysis of nitrocefin, absorbance 480 nm, 0.01% Triton; series mostly up to 114 µM; activity change, negative = inhibition: at the top concentration
# Description: NIH Molecular Libraries Probe Production Network [MLPCN] NIH Chemical Genomics Center [NCGC] Assay Provider: Professor Brian Shoichet, UCSF Assay Overview: This aggregation profiling approach exploits the sensitivity of aggregate formation to detergent. Inhibition of b-lactamase is measured in the presence and absence of 0.01% Triton X-100. This particular assay had the prescence of 0.01% Triton X-100. See Pubchem assay "Promiscuous and Specific Inhibitors of AmpC Beta-Lactamase (assay without detergent)" for related screen. Compounds that inhibit only in the absence of detergent are considered likely promiscuous aggregators. A screen of 1,030 compounds was performed in Brian Shoichet's lab in 96-well format. AmpC activity was measured by following the absorbance at 480 nm. Nitrocefin is a chromogenic substrate: while nitrocefin is yellow (lmax 390 nm), the product of its hydrolysis is red (lmax 486 nm, 17,000 M-1). AmpC beta lactamase was provided by Shoichet Lab, UCSF.
# Buffer: 20 mM phosphate buffer, pH 7.0 Triton X-100: No Detergent screen: 0.0001%, Detergent screen: 0.01%. Reagents/Controls: Buffer in columns 3 and 4 as negative control (no enzyme). 5.3 nM AmpC in columns 1, 2, 5-48. Titration of UCSF compound 9 control (from 10 mM, then 1:2) pin-transferred to column 2. Column 1 is neutral (100% activity). Assay Steps: Six uL of reagents were dispensed to 1536-well Greiner black clear bottom plates. Compounds and controls (23 nL) were transferred via Kalypsys PinTool. The plates were incubated for 15 min at room temperature, and then 2 uL of 800 uM solution of nitrocefin was added to start the reaction. The plates were immediately transferred to and read every 20 seconds for 4 min on ViewLux (Perkin-Elmer) High-throughput CCD imager using 480 nm absorbance protocol. During dispense, reagent bottles were kept submerged into 4 deg C water bath. Keywords: NIH Roadmap, MLSCN, MLI, MLSMR, qHTS, NCGC, AmpC Beta-Lactamase, Aggregation
# Potency means the concentration at half of the fitted maximal effect.
# Beta-lactamase (Escherichia coli (strain K12)), sequence (P00811 whole entry, looked up): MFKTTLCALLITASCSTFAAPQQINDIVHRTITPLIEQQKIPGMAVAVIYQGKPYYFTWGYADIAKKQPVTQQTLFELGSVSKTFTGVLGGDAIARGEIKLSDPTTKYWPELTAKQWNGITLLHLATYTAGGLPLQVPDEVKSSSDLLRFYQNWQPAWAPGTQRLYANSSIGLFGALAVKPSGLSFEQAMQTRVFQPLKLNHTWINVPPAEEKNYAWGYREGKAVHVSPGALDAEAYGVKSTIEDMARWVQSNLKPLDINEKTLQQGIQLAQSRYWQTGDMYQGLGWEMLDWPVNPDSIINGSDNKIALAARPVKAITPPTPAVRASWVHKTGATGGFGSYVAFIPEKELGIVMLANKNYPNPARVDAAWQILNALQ
SMILES,"activity change, negative = inhibition",Potency
Cn1cc(C(=O)NCc2ccccc2F)cn1,-0.872%,–
O=C(O)c1ccc(CSc2nc3cccnc3n2Cc2cccc(F)c2)cc1,0.0903%,–
CC1CCC(N2CC(=O)N(CCC3=CCCCC3)C(c3ccc(F)cc3)C2=O)CC1 (stereo not given),8.65%,–
CCOC(=O)c1c(C)oc2nc(C)nc(N3CCN(c4ccc(OC)cc4)CC3)c12,13.8%,–
COCCCNC(=O)c1c(NC(=O)c2cc(=O)c3cc(C)c(C)cc3o2)sc2c1CCCC2,3.2%,–
COc1ccc(NC(=O)CCN2CCN(CCO)CC2)cc1,1.07%,–
CCOC(=O)c1ccc(N2C(=O)c3[nH]nc(-c4ccccc4)c3C2c2ccc(C(C)C)cc2)cc1 (stereo not given),2.4%,–
Fc1ccc(CSc2nc(NCc3ccccc3)c3ccccc3n2)cc1,6.25%,–
CC(Oc1ccccc1F)C(=O)NN (stereo not given),–,79.4 µM (active)
COc1ccc(-c2nnc(SCC(=O)Nc3ccccc3C)o2)cc1OC,24.4%,–
COc1ccc2c(c1)c(N1CCCC1=O)c(C(=O)Nc1ccccc1C(F)(F)F)n2C,14.7%,–
CSc1ccccc1-c1nnc(NC(=O)c2ccc3c(c2)OCCO3)o1,5.64%,–
O=C(COc1ccccc1)OCc1cc(=O)n2nc(-c3cccs3)sc2n1,-3.28%,–
CCOc1ccc(CNC(=O)CCc2c(C)nn(-c3ccc(N4CCCCC4)nn3)c2C)cc1,21.5%,–
CCCN(CCC)CCNC(=O)c1ccc2c(c1)NC(=O)C(CS(=O)(=O)Cc1cccc(Br)c1)N2 (stereo not given),4.65%,–
COc1ccc2c(c1)c(=O)c(S(=O)(=O)c1ccc(F)cc1)cn2CC(=O)Nc1ccc(C)cc1C,-3.33%,–
O=C1OC(OC(=O)c2ccccc2Br)C(N2CCOCC2)=C1Cl (stereo not given),–,10 µM (active)
CCCN(C(=O)Cn1cc(S(=O)(=O)N2CCN(c3ccccc3F)CC2)c2ccccc2c1=O)c1cccc(C)c1,15.1%,–
COc1ccc(NS(=O)(=O)c2ccc(N3CCOCC3)c(NC(=O)c3ccccc3Br)c2)cc1,-2.02%,–
CC1=C(C(=O)OCc2ccc(C)cc2)C(c2ccccc2Cl)CC(=O)N1 (stereo not given),-0.201%,–
CCCCN1CC(c2nc3ccccc3n2CCCCOc2ccc(C)cc2C)CC1=O (stereo not given),20.3%,–
Cc1cc(C)c(NC(=O)c2cc3sc(Cl)cc3n2C)c(C)c1,–,56.2 µM (active)
Cn1c(=O)nc2n(-c3ccc(Br)cc3)c3cccc(Cl)c3cc-2c1=O,3.23%,–

SMILES,"activity change, negative = inhibition",Potency
CCC(=O)N1CCc2cc(Br)cc(S(=O)(=O)Nc3ccc(C)cc3C)c21,4.3%,–
CC(=O)N1CCCc2cc(S(=O)(=O)Nc3ccc(Cl)cc3F)ccc21,-0.767%,–
CC(C)c1ccc(C2CC(=O)N3CN(C4CCCCC4)CSC3=C2C#N)cc1 (stereo not given),-6.41%,–
O=C(CCc1ccccc1)NCc1ccc2c(c1)CCN2C(=O)c1ccccc1,3.58%,–
Cc1ccccc1OCc1ccc(-c2nc(C#N)c(N3CCCCC3)o2)o1,0.568%,–
COc1ccc(CCC(=O)NCCc2csc(-c3ccc(Cl)cc3)n2)cc1,2.64%,–
COc1ccc(/C=C/c2nc(C#N)c(NCc3ccc(F)cc3)o2)cc1OC,-1.11%,–
CCOc1ccc(C(NC(=O)c2cc(OC)c(OC)c(OC)c2)c2cc(Cl)c3cccnc3c2O)cc1 (stereo not given),-6.18%,–
CCOc1cc(C2C(C(=O)OC)=C(C)NC3=C2C(=O)c2ccccc23)ccc1O (stereo not given),-0.36%,–
Cc1ccc(S(=O)(=O)c2c(Nc3cccc(Cl)c3)sc(C(=O)c3ccc4c(c3)OCO4)c2N)cc1,28.1%,–
O=P(O)(CN1CCCCCC1)C1Cc2ccccc2C1,–,50.1 µM (active)
Cc1ccc(-c2cn3c(n2)sc2cc(C(=O)NCc4cccs4)ccc23)c(C)c1,13.4%,–
Cc1ccc2cccc(NC(=O)c3ccc(OC(C)C)cc3)c2n1,-6.92%,–
CCS(=O)(=O)N1CCc2cc(C(=O)NCc3ccc(OC)cc3)ccc21,21.8%,–
CCCN(CCC)C(=O)C(Cc1ccccc1)NS(=O)(=O)c1ccc2c(c1)c(=O)n(C)c(=O)n2C (stereo not given),4.62%,–
COc1ccc(CCNC(=O)Cn2c(=O)cc(C(F)(F)F)c3c(C)nn(C)c32)c(OC)c1,6.4%,–
Cc1ccc(NC(=O)c2cc3cc(C)ccc3n2C)cc1,-3.66%,–
CCN(C(=O)c1sc2cc(OC)ccc2c1Cl)c1ccccc1,1.06%,–
Cc1cccc(N2CCN(C(=O)c3oc(=O)c4ccccc4c3-c3ccccc3)CC2)c1C,-1.7%,–
CCOc1ccc(NC(=O)c2c(NC(=O)Cc3ccccc3)sc3c2CCCCC3)cc1,-6.09%,–
CCCCOc1ccc(CN2C(=O)C(=O)c3cc(Br)cc(C)c32)cc1OC,13.6%,–
CCOc1cc(CNC(=O)c2sc3ncnc(N(C)C4CCCCC4)c3c2C)ccc1OC,-0.364%,–
